The whole screen tested about 320,000 compounds, of which about 8,000 (2.5%) were called active. Rule as the data show it: active = activation above about 47%; inactive = the rest. The sample as a whole holds a higher share of actives than the screen did.
target: Aryl hydrocarbon receptor (Homo sapiens) (UniProt P35869); assay: AHR activators, primary screen, cell-based, luminescence, luciferase reporter, human (AID 2796); settings: AHR-responsive luciferase reporter cells, at 5 µM, stronger effect = higher value;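 also: 0% = vehicle wells and 100% = reference agonist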
Sequence (P35869 whole entry, looked up): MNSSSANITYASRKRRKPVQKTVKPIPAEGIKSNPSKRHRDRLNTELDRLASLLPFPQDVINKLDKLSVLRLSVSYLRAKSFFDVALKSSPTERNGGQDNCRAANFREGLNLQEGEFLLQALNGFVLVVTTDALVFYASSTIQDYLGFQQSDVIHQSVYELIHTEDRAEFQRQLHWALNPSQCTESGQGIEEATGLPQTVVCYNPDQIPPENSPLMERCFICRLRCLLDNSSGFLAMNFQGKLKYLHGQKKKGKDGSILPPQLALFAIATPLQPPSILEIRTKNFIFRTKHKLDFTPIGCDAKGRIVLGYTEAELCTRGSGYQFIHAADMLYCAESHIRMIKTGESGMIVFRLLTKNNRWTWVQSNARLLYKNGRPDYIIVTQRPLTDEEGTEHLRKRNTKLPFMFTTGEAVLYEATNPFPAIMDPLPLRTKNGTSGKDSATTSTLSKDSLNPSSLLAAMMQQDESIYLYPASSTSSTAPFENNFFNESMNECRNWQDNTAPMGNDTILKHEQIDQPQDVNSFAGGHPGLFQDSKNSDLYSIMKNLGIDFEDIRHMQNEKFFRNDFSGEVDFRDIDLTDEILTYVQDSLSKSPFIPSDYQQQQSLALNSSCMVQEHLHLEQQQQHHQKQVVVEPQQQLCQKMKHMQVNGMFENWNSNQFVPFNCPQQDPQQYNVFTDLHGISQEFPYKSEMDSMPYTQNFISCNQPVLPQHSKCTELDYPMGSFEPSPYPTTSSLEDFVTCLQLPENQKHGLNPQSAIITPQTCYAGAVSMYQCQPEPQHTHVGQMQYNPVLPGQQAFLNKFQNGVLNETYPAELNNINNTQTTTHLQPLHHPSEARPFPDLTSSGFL

SMILES | activation
CC(=O)Nc1ccc(NC(=O)CCCNC(=O)c2ccc(Cl)cc2)cc1 | 1.47% (inactive)
O=C(COC(=O)c1ccc(F)cc1)NCC1COc2ccccc2O1 (stereo not given) | -0.1% (inactive)
Oc1ccc(-c2[nH]ncc2-c2nc3ccccc3s2)c(O)c1 | 48.9% (active)
CCSc1ccccc1C(=O)Nc1ccc2c(c1)OCO2 | 80.8% (active)
COc1ccccc1C(=O)NCCC(=O)NN1C(=O)NC2(CCCCC2)C1=O | -0.92% (inactive)
COc1cccc(C(=O)Nc2cccnc2)c1OC | 19.2% (inactive)
C/C(=N\NC(=S)NCc1ccccc1)C1CCCCC1 | 3.74% (inactive)
CC(=O)N[C@H]1[C@H]([C@H](O)[C@H](O)CO)OC(C(=O)O)=C[C@@H]1O | 0.57% (inactive)
O=C(Nc1ccc(N2CCOCC2)nc1)c1c(F)cccc1F | -5.89% (inactive)
O=C(NCC#CCSc1nnc(-c2cccc3ccccc23)o1)c1cccs1 | -2.43% (inactive)
COC(=O)CSc1ccc2nnc(CCNS(=O)(=O)c3ccc(C)cc3)n2n1 | 0.87% (inactive)
COc1cccc(CN(C)CC2CCCN(CCc3ccc(Cl)cc3)C2)c1OC (stereo not given) | -2.92% (inactive)
C#CCCOC(=O)N1C2=NC(C(=O)OC)=C(C(=O)OC)[C@@H]3N(C)c4ccc(OC)cc4[C@]23C[C@H]1C(=O)OC | -1.46% (inactive)
O=C(OCc1ccc(Br)cc1)c1cccc(-c2nnc(-c3ccccc3)o2)c1 | 11.6% (inactive)
CCN(c1ccccc1)S(=O)(=O)c1ccc(C(=O)Nc2nccs2)cc1 | 3.71% (inactive)
Cc1nn(-c2ccccc2)c2[nH]c(C(F)(F)F)cc(=O)c12 | 80.4% (active)
CN1CCN(S(=O)(=O)c2cccc(C(=O)Nc3sccc3C#N)c2)CC1 | 3.96% (inactive)
O=C(COc1ccc(Cl)cc1)Nc1ccccc1CO | 62.6% (active)
CSc1ncccc1C(=O)NC1CCCCCC1 | -0.02% (inactive)
Cn1c2ccccc2c2c(C(=O)N3CCN(c4ccc(F)cc4)CC3)cn(C3CCCC3)c(=O)c21 | 12.2% (inactive)
CCOC(=O)C1(S(=O)(=O)c2ccc(Cl)cc2)CCN(Cc2ccccc2)CC1 | 0.91% (inactive)
CC(OC(=O)c1cc2ccccc2[nH]1)C(=O)N(C)c1ccccc1 (stereo not given) | 28.8% (inactive)
COc1cccc(NC(=O)CC(c2ccc(OC(C)C)cc2)c2ccccc2OC)c1 (stereo not given) | -0.21% (inactive)
CSCCC(NC(=O)COc1ccccc1)C(=O)N(C)CC(=O)Nc1ccc(C)cc1 (stereo not given) | 1.75% (inactive)
COc1cccc(CNS(=O)(=O)c2cc3c(cc2C)n(C)c(=O)c(=O)n3C)c1 | -0.05% (inactive)

SMILES | activation
N#C/C(=C(/O)COc1cccc2ccccc12)c1nc2ccccc2[nH]1 | 93.7% (active)
CNc1ccc([N+](=O)[O-])cc1C(=O)O | -2.24% (inactive)
CN1CCN(c2ccc([N+](=O)[O-])c(Sc3nc4ccccc4[nH]3)c2)CC1 | 50% (active)
Cc1cccc(C(=O)Nc2nnc(Cc3c[nH]c4ccccc34)s2)c1 | 22.8% (inactive)
CCCc1c(C(=O)Nc2ccc(F)cc2)cnn1-c1ccccc1 | 69.9% (active)
Oc1c(Cl)cc(Cl)c(Cl)c1Cc1c(O)c(Cl)cc(Cl)c1Cl | 0.28% (inactive)
COC(=O)c1[nH]c2cccc(C)c2c1NC(=O)CN1CCCc2ccccc21 | 26.4% (inactive)
CCOc1ccccc1C1NC(=O)NC(C)=C1C(=O)OCc1ccco1 (stereo not given) | -1.31% (inactive)
Cc1ccccc1N1C(=O)C(Oc2ccc(Cl)cc2)C1CNCC1CCCO1 (stereo not given) | -0.77% (inactive)
CN(CC(=O)NCCc1ccc(S(N)(=O)=O)cc1)CC(=O)Nc1ccc(F)c(F)c1F | 1.42% (inactive)
CCCCOc1ccc(CSC(=N)N)cc1[N+](=O)[O-] | 15% (inactive)
Nc1c(C(=O)c2cccs2)sc2nsc(SCCN3CCCCC3)c12 | 25.2% (inactive)
O=C(NCc1cccc(Cl)c1)C1CCC(=O)N(C2CC2)C1 (stereo not given) | 7.52% (inactive)
O=C(Nc1ccc(NC(=O)c2ccco2)c(Cl)c1)c1cccc([N+](=O)[O-])c1 | 2.52% (inactive)
CC1CN(c2nc(-c3ccccc3)nnc2-c2ccccc2)CC(C)O1 (stereo not given) | 10.3% (inactive)
CCN(Cc1nc2ccccc2c(=O)[nH]1)Cc1cc(=O)oc2cc(C)c(C)cc12 | 0.64% (inactive)
N#C/C(=C(/O)COC(=O)COc1ccc(Cl)cc1)c1nc2ccccc2[nH]1 | 24.9% (inactive)
O=C(Cc1c(F)cccc1Cl)Nc1ncc([N+](=O)[O-])s1 | 48.5% (active)
Cc1ncoc1C(=O)NCCC(c1ccccc1)c1ccccc1 | 2.07% (inactive)
Cc1ccc(C)c(N2CCN(C(=O)Cn3ncn4cccc4c3=O)CC2)c1 | 49.4% (active)
O=c1oc2c(Cl)cc(Cl)cc2cc1-c1nnc(Nc2ccccc2F)s1 | 10.5% (inactive)
CCOC(=O)C1CCN(Cc2nnc(-c3cccc(Br)c3)o2)CC1 | 1.14% (inactive)
O=C(CNC(=O)c1ccc2ccccc2c1)Nc1ncccc1O | 10.7% (inactive)
Cc1c(C(=O)Nc2cccc(S(=O)(=O)N3CCOCC3)c2)oc2ccccc12 | 67.5% (active)
O=[N+]([O-])c1ccc(N/N=C/c2ccccc2)cc1 | -1.64% (inactive)

SMILES | activation
Cc1ccc(SC(CC(=O)c2ccc(C(C)(C)C)cc2)C(=O)O)cc1 (stereo not given) | -1.16% (inactive)
Cn1cc(CCC(=O)NC2CC2)c2ccccc21 | 27.1% (inactive)
Cc1ccc2c(CC(=O)NCc3cccs3)coc2c1 | 8.24% (inactive)
Cc1cc(C)nc(SCc2cn3c(C)cc(C)nc3n2)n1 | 7.09% (inactive)
CCN(CCn1cccn1)Cc1cn[nH]c1-c1ccc(OC)cc1F | 1.96% (inactive)
O=[N+]([O-])c1ccc2oc(-c3cccc(O)c3)nc2c1 | 78% (active)
COc1cc(NC(=O)c2ccc(-c3csc(C)n3)cc2)c(OC)cc1Cl | 98.4% (active)
Clc1ccc(CSc2nnc([C@@H]3CCCN3)o2)cc1 | 0.21% (inactive)
NC(=O)c1c(Nc2nc3c(F)cccc3s2)sc2c1CCCC2 | 52.5% (active)
O=C(CNC(=O)c1ccc(F)cc1)c1ccccc1 | 3.71% (inactive)
CCc1ccc(NC(=O)CS(=O)CC(=O)N2CCN(c3ccccc3F)CC2)cc1 (stereo not given) | -1.39% (inactive)
COc1ccc(CCNC(=O)CCc2cn(C)c3ccccc23)c(OC)c1 | 48.4% (active)
O=C(CCc1ccc(S(=O)(=O)N2CCOCC2)cc1)OCC(=O)c1ccc(Br)cc1 | 2.27% (inactive)
CCOC(=O)Cc1ncccc1C(=O)Nc1ccc(OC(F)(F)F)cc1 | 78.1% (active)
O=C(NNS(=O)(=O)c1ccc(F)cc1)C1CCCCC1 | -0.99% (inactive)
Cn1c(=O)c(C(=O)Nc2ncccn2)c(O)c2ccccc21 | 66.7% (active)
CCC(C(=O)OC)n1cnc2c(oc3ccccc32)c1=O (stereo not given) | 2.16% (inactive)
CCn1c2ccccc2c2cc(NC(=O)COC(=O)c3cc(S(=O)(=O)N4CCCCC4)ccc3Cl)ccc21 | 34.2% (inactive)
COc1ccc2nc3n(c(=O)c2c1)-c1ccc(Cl)cc1C(=O)NC3Cc1ccccc1 (stereo not given) | 1.56% (inactive)
C#CCNC(=O)C1=C[C@@H](c2ccccc2)[C@H](CCCO)[C@@H](OCC)O1 | 1.77% (inactive)
CCCCNC(=S)N/N=C1\CCCCc2ccccc21 | 13.7% (inactive)
CC(Nc1nc(C(F)(F)F)nc2ccccc12)c1cccs1 (stereo not given) | 0.19% (inactive)
Fc1ccc2cnc(-c3ccccc3)cc2c1 | 31.9% (inactive)
O=C(N/N=C/c1c[nH]c2ccccc12)c1cc2ccccc2o1 | 99% (active)
COc1ccc(CN2CCCC(C(=O)N3CCCCC3)C2)cc1 (stereo not given) | -0.87% (inactive)

SMILES | activation
COc1ccc(/C=N/NC(=O)c2ccc3c(c2)OCCO3)c(OC)c1 | 2.32% (inactive)
CCOc1ccc(/C=C(/NC(=O)c2ccccc2)C(=O)NCCC(=O)O)cc1 | 3.46% (inactive)
O=C(OCC(=O)N1CCCCC1)c1ccc(OC(F)(F)F)cc1 | 0.31% (inactive)
CN(CC(=O)Nc1ccc(OC(F)F)cc1)S(=O)(=O)/C=C/c1ccccc1 | 3.23% (inactive)
O=C1N(c2ccc(Cl)cc2)C(c2ccc(Cl)cc2)N2CCCN12 (stereo not given) | 54.2% (active)
O=C(NCc1ccc2c(c1)OCO2)c1c(-c2ccsc2)sc2ccccc12 | 44.7% (inactive)
Cc1nc(SCC(=O)N2CCc3ccccc3C2)c2c(C)c(C)sc2n1 | 3.83% (inactive)
CC1(C)Oc2ccc(C(=O)N3CCOCC3)cc2N(CC(=O)Nc2ccccc2)C1=O | 1.48% (inactive)
O=C(O)CCN1C(=O)CC2(CCCCC2)C1=O | -1.21% (inactive)
CC(Sc1nncn1C)C(=O)NCCC1=CCCCC1 (stereo not given) | -0.01% (inactive)
Cc1ccc(C(=O)N(CC(=O)NC2CCCC2)c2ccc(F)cc2)s1 | 2.22% (inactive)
O=C(CCl)Nc1cccc(CP(=O)(c2ccccc2)c2ccccc2)c1 | -0.56% (inactive)
OCc1n[nH]c(CO)n1 | -0.81% (inactive)
Cc1sc(NC(=O)c2ccc3ncsc3c2)c(C(N)=O)c1C | 5.88% (inactive)
CC(=O)Nc1nc2ccccc2n1Cc1ccc(C)cc1 | 1.47% (inactive)
Cc1ccc(NC(=O)c2cnc(SCC(=O)NCC3CCCO3)n(C)c2=O)cc1 (stereo not given) | 16.3% (inactive)
COc1ccc(-c2nc(-c3ccccc3)no2)c(OC)c1 | 70.8% (active)
Clc1ccc(Nc2ccc3ccccc3n2)cc1 | 73.6% (active)
CC(C)CCN1CCN(Cc2ccc(C(F)(F)F)cc2)CC1CCO (stereo not given) | 1.42% (inactive)
COCCN(CCOC)S(=O)(=O)c1ccc(C(=O)Nc2nc3c(s2)CCc2ccccc2-3)cc1 | 11.6% (inactive)
CCc1ccc(Oc2nc([N+](=O)[O-])nn2C)cc1 | -3.57% (inactive)
Oc1ccccc1-c1cc(-c2ccc(Cl)cc2)n[nH]1 | 52.2% (active)
COc1ccccc1NC(=O)Nc1nnc(Cc2ccc(F)cc2)s1 | 59.8% (active)
CCOC(=O)N1CCN(C(=O)c2ccccc2SCC(=O)NCC2CCCCC2)CC1 | 1.83% (inactive)
COc1ccc(Cc2nnc(SCC(=O)Nc3ccc(C)c(Cl)c3)[nH]c2=O)cc1 | -0.12% (inactive)
